Shown are actives, neighbours in structure and some others; about 6% of the full set was active somewhere.
PLK1 PBD inh: qHTS for Inhibitors of PLK1-PDB (polo-like kinase 1 - polo-box domain): Primary Screen | Plk1 PBD binding of FITC phosphopeptide, fluorescence polarization | AID 720504, 2013 | Potency, µM, for the others: max response, negative = inhibition, most hits filed as inhibitors | hit rate 2.8% among 360,000; further: series mostly up to about 57 µM; nearly all actives have a fitted effect of over 65% in size
Sfp inh: qHTS Assay for Inhibitors of Bacillus subtilis Sfp phosphopantetheinyl transferase (PPTase); 4'-phosphopantetheinyl transferase ffp (Bacillus subtilis), Q9F4F7; Biochemical Sfp PPTase activity, qHTS; hit rate 3.5% among 310,000; Potency, µM, without a hit: largest response in the series, negative = inhibition, usual class: inhibitors;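 further: the enzyme is Sfp with the accession as filed and its product quenches rhodamine fluorescence; 0% = enzyme reaction without inhibitor and -100% = no enzyme wells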
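Fluorescence-quenching assay with 15 nM Sfp, 5 uM rhodamine-CoA and 12.5 uM BHQ-2-labelled ybbR peptide in pH 7.6 Hepes/MgCl2 buffer. Enzyme was pre-incubated with compound for 15 min at room temperature. Rate was taken from the 30-min fluorescence change (525/598 nm).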
Tau fluor counter: Counterscreen qHTS for Inhibitors of Tau Fibril Formation, Fluorescence Polarization; Potency, µM (series often up to 57.7 µM), for inactives: top-dose activity change, negative = decrease; tau K18 P301L Alexa594 fluorescence, heparin fibrillization; hit rate 0.93% among 280,000; further: nearly all actives have a fitted effect of over 55% in size
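Human K18 P301L tau (15 uM unlabeled plus 0.24 uM Alexa 594-labeled, final) in 100 mM sodium acetate pH 7 was mixed with compound and 20 uM heparin and incubated 6 hr at 37 C.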
VDR inh: Inhibitors of the vitamin D receptor (VDR): qHTS; VDR-SRC2-3 peptide fluorescence polarization, 2 h; Vitamin D3 receptor (Homo sapiens), P11473; hit rate 0.93% among 400,000; Potency, µM, for the others: max response, negative = inhibition, hits mostly inhibitors
Target sequence (P11473 whole entry, looked up): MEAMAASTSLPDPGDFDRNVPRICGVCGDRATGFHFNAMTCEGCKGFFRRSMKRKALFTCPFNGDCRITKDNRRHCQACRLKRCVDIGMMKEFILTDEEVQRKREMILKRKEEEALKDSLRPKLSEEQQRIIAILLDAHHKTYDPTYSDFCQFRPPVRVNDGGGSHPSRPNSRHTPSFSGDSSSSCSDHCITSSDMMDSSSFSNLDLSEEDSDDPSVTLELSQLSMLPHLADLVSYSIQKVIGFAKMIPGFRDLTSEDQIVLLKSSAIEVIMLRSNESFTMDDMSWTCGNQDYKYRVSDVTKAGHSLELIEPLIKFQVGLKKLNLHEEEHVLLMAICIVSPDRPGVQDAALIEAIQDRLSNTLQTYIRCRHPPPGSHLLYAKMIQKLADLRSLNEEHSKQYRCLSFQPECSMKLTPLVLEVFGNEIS
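FP read-out; VDR + SRC2-3 coactivator peptide; 23 nl compound by pintool; 2 h RT incubation; reagents held at 4 deg C, protected from light.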
Tau fibril ThT: qHTS for Inhibitors of Tau Fibril Formation, Thioflavin T Binding | Microtubule-associated protein tau (Homo sapiens), P10636 | recombinant tau K18 P301L (four-repeat tau fragment), heparin-induced fibrillization, ThT fluorescence | Potency, µM (series often up to 57.4 µM), for inactives: top-dose activity, negative = inhibition, actives largely listed as inhibitors | hit rate 2.1% among 270,000; further: nearly all actives have a fitted effect of over 55% in size
Target sequence (P10636 561-689 P618L limits assumed): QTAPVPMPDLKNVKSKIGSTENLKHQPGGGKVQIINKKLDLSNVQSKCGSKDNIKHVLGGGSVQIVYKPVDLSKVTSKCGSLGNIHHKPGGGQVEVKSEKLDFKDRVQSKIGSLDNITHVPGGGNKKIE
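Aggregation was driven by heparin (20 uM final) acting on recombinant tau […] bearing P301L in 100 mM sodium acetate pH 7; fibrils were detected with Thioflavin T.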
Tau FP inhib: qHTS for Inhibitors of Tau Fibril Formation, Fluorescence Polarization | Potency, µM (doses to about 57.7 µM), without a hit: at the highest dose activity, negative = inhibition, hits mostly inhibitors | hit rate 0.39% among 280,000 | AID 1468, 2008 | K18 P301L tau heparin fibrillization, Alexa594 FP, 6 h; further: nearly all actives have a fitted effect of over 55% in size
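Quantitative HTS format: compounds meet 15 uM recombinant K18 P301L tau and Alexa 594-tau tracer in 100 mM sodium acetate pH 7; 20 uM heparin triggers fibrillization at 37 C over 6 hr; FP gives the signal.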
Numbers without * were called inactive; ? = inconclusive; nt = not tested or not shown; [ ] = another dose, or the depositor's remark. The call rests on the fitted dose curve; in most records, active means well fitted curve in the direction sought with a large enough effect; inconclusive means small, poorly fitted or top-dose-only effect, or another doubt; inactive means no such curve, though single readings can be large; an effect the other way counts as inactive or inconclusive. Unless noted, on the % scale 0 is the no-effect control and ±100 the full control effect; potency means the concentration at half of the fitted maximal effect.

SMILES	PLK1 PBD inh	Sfp inh	Tau fluor counter	VDR inh	Tau fibril ThT	Tau FP inhib
COc1ccc(C)c2sc(N(Cc3cccnc3)C(=O)c3cccs3)nc12	nt	nt	-12%	15%	-8%	-2%
Nc1nc(-c2ccco2)cs1	-6%	50µM*	-11%	2%	?	-9%
O=S(=O)(Nc1ccc(O)c(Sc2nc3ccccc3s2)c1)c1cc(Cl)ccc1Cl	nt	nt	10µM*[quencher]	-2%	?	?
Cc1nc(C)c(CCNS(=O)(=O)c2ccc(C)c(C)c2)s1	nt	nt	-13%	7%	-11%	-1%
O=C(CSc1nnc(NC2CC2)s1)Nc1ccc(N2CCOCC2)cc1	-14%	nt	nt	-2%	nt	nt
CCOc1ccc(CCNC(=O)c2ccc(CS(=O)Cc3cccc(Cl)c3)o2)cc1 (centres undefined)	27µM*	19%	-7%	?	-17%	6%
NC(=O)c1cccc(Nc2nc(C(N)C3CCCCC3)cs2)n1 (centres undefined)	-4%	nt	nt	nt	nt	nt
CCOC(=O)c1ccc(NC(=O)CSc2ncc(S(=O)(=O)c3ccc(C)c(Cl)c3)c(=O)[nH]2)cc1	nt	nt	-2%	5%	0%	4%
S=c1[nH]nc(-c2ccco2)n1/N=C/c1ccccn1	nt	79µM*	-6%	nt	-8%	-8%
Cc1ccc(-n2nc(C(=O)N3CCN(c4ccccc4F)CC3)c3c4ccccc4n(C)c3c2=O)cc1	nt	nt	-9%	-16%	-4%	-11%
Cc1ccc(/C=C2\C(=N)N3N=C(CC(=O)N4CCOCC4)SC3=NC2=O)o1	27µM*	4%	nt	-10%	nt	nt
COc1ccc(Br)cc1C1NC(=O)c2c(sc3c2CCN(C)C3)N1 (centres undefined)	-1%	8%	4%	4%	-14%	-4%
CCC/C(O)=C1\C(=O)CC(C)(C)CC1=Nc1ccccc1O	13µM*	9%	-16%	79µM*	-9%	-3%
Cc1nnc(SCC(=O)NCc2ccco2)[nH]c1=O	-12%	56µM*	-14%	5%	?	-7%
CCCCn1c(SCC(=O)c2c(N)n(C3CC3)c(=O)[nH]c2=O)nc2cc(S(N)(=O)=O)ccc21	-4%	nt	nt	-17%	nt	nt
COc1cc(/C=N/Nc2ccccc2[N+](=O)[O-])cc(OC)c1O	-6%	-1%	0%	-12%	9%	5%
Cc1cc(C(=O)C(C)Cl)c(C)n1Cc1ccco1 (centres undefined)	21µM*	-8%	-1%	-10%	-12%	-10%
CCN(Cc1ccncc1)C(=O)c1cc(COc2c(F)cccc2F)on1	30µM*	18%	nt	?	nt	nt
CCN(CC)c1ccc(NC(=O)c2ccc3c(c2)c(C)c(C)n3C)cc1	6%	-11%	?	-9%	4µM*	12%
O=C(O)Cc1sc(Nc2cccc3ccccc23)nc1-c1ccc(Cl)cc1	27µM*	-26%	nt	-2%	nt	nt
CN(C)Cc1ccccc1-c1cc(NCc2ccccc2)ncn1	nt	16%	nt	-6%	nt	nt
CCOC(=O)CSc1nc(N)nc(C)c1Cl	30µM*	-2%	-2%[2.34 µM]	?	-2%	6%
Cc1ccc(NC(=O)CSc2nnc3c(n2)[nH]c2ccccc23)cc1	-1%	14%	nt	4%	nt	nt
NC(=O)CC[C@@H](N)C(=O)O	nt	-8%	-2%	1%	3%	-8%
COC(=O)[C@H]1[C@H]2C[C@@H]3c4[nH]c5ccccc5c4CCN3C[C@H]2C[C@@H](OC(=O)c2cc(OC)c(OC)c(OC)c2)[C@@H]1OC	nt	29%	nt	35µM*	nt	nt
SMILES	PLK1 PBD inh	Sfp inh	Tau fluor counter	VDR inh	Tau fibril ThT	Tau FP inhib
Cc1ccc(Sc2cnc3ccccc3n2)cc1	-5%	-9%	-18%	-27%	-16%	-10%
O=C(COC(=O)Cc1ccsc1)Nc1cccc(F)c1	-6%	nt	nt	89µM*	nt	nt
CCc1nnc(NS(=O)(=O)c2ccc(NC(=S)NC(=O)/C=C/c3ccc(C(C)C)cc3)cc2)s1	21µM*	?	-12%	-9%	?	-4%
COc1cc(CNCc2ccco2)ccc1OCc1ccccc1	-16%	7%	-10%	0%	-6%	-3%
Cc1cccc(Nc2nnc(SCC(=O)Nc3cccc(S(=O)(=O)N4CCCCC4)c3)s2)c1	?	9%	13µM*[quencher]	8%	-11%	-25%
O=C(Nc1ccc(Br)cc1F)N1CC=C(c2c[nH]c3ccccc23)CC1	nt	nt	8.9µM*[quencher]	8%	8.9µM*	-15%
Cc1ccc(C)n1-c1ccc(C(=O)/C=C/N(C)C)cc1	-18%	8%	-4%	-8%	-7%	3%
Cc1ccccc1NC(=O)/C(=C/c1ccco1)c1ccccc1	-19%	56µM*	-22%	-7%	-14%	-10%
Cc1nc(SCC(=O)O)n[nH]1	3%	7%	0%	-14%	7%	-5%
Cc1nn(-c2ccccc2)c(-n2cccc2)c1C(=O)N1CCN(c2ccccc2)CC1	nt	nt	1%	22%	-9%	-2%
CC(C)NC(=O)C1=CC(c2ccc3c(c2)OCO3)=NS(=O)(=O)N1C	nt	nt	-1%	-3%	7%	6%
CCCC(=O)Nc1ccc2c(c1)C(=O)N(C)C[C@@H](OC)[C@H](C)CN(Cc1ccc(-c3ccccn3)cc1)[C@@H](C)CO2	-1%	nt	nt	nt	nt	nt
Cc1c(C(=O)N(Cc2ccccc2)C(C)C)oc2ccc(S(=O)(=O)N3CCOCC3)cc12	30µM*	7%	nt	-12%	nt	nt
CC(C)c1ccc(Nc2nc(Nc3ccc(Cl)cc3)nc(N3CCOCC3)n2)cc1	nt	nt	nt	6%	nt	nt
CCCN(C(=O)c1c(C)oc2ncnc(N3CCOCC3)c12)c1ccc(Cl)c(Cl)c1	nt	nt	-12%	-23%	-7%	4%
CN(C)CCN(C)C1CN(Cc2ccc([N+](=O)[O-])cc2)S(=O)(=O)C1 (centres undefined)	1%	nt	nt	nt	nt	nt
O=C(CCCN1CCN(c2ccccc2)CC1)c1ccc(F)cc1	2%	nt	nt	nt	nt	nt
